Records with an inconclusive call do not appear. Entries that show only a call come without a potency. The source made the active and inactive calls. Calls follow the shape of the dose curve; as a rule, active = well fitted activation curve with a large enough effect in the repeat runs; inconclusive = weak or mixed curves; inactive = flat fitted curve, though single readings scatter.

A short description of this assay: Caspase-3/7 induction in HepG2 cells by small molecules, qHTS assay (AID 1346978). Also: nearly all actives have a fitted effect of over 15% in size. Particulars: HepG2 caspase-3/7 activation, Caspase-Glo luminescence, 17 h; series mostly up to 92.4 µM. The text has this: National Center for Advancing Translational Sciences [NCATS] NIH Chemical Genomics Center [NCGC] U.S. Environmental Protection Agency [EPA] National Institutes of Environmental Health Sciences [NIEHS] National Toxicology Program [NTP] Assay overview: Apoptosis is a process of programmed cell death and plays a central role in the development of multicellular organisms. It is a highly regulated process and induces cell death by activating caspases, which are the members of cysteine aspartic acid-specific protease (caspase) family. Caspases involved in apoptosis are classified by their mechanism of action as initiator caspases (caspase-2, -8, -9 and -10) and executioner caspases (caspase-3, -6, and -7). Inhibition of apoptosis results in number of cancers, autoimmune diseases, inflammatory diseases and viral infection. To identify small molecule compounds that induce apoptosis, a homogeneous, luminescent Caspase-Glo 3/7 assay was used. Wild type HepG2 cells were used to screen Tox21 libraries for identifying caspase-3/7 activity inducers.
Assay Protocol Summary: HepG2 cells were dispensed at 2,000 per well in 5uL of culture medium into white solid bottom 1536-well plates (Corning Life Sciences, Corning, NY) using a Multidrop Combi (Thermo Scientific, Waltham, MA) dispenser. The assay plates were incubated at 37 C and 5% CO2 for 5hr, and then 23nL of compounds dissolved in DMSO and positive control were transferred using a Pintool station (Wako, San Diego, CA). The assay plates were incubated at 37C and 5% CO2 for 17hr. For caspase-3/7 activity read, 4uL of Caspase-Glo 3/7 reagent (Promega Corporation, Madison, WI) was added to each well of the assay plates using Flying Reagent Dispenser (FRD, Aurora Discovery, San Diego, CA) and incubated the assay plates at room temperature for 30min. The luminescence signal was quantified using a ViewLux plate reader (Perkin Elmer, Shelton, CT).
With `OC[C@H]1O[C@@](CO)(O[C@H]2O[C@H](CO)[C@@H](O)[C@H](O)[C@H]2O)[C@@H](O)[C@@H]1O`, the Potency result is “inactive”.
As to `C/C=C1/CC2C=CC1C2` (stereo not given), the Potency result was “inactive”.
Next, `CCCCCCCCCCCCS`: “inactive”; `CCc1ccc(CCOc2ccc(CC3SC(=O)NC3=O)cc2)nc1` (stereo not given): “inactive”; `CN(C)CCC(c1ccccc1)c1ccccn1` (stereo not given): “inactive”.
The value for `O=C(O)c1cc(C(=O)O)cc(S(=O)(=O)O)c1` was “inactive”; that for `CCC(O)OC(O)CC` (stereo not given) was “inactive”.
The value for `CN(C)CCC(c1ccc(Cl)cc1)c1ccccn1` (stereo not given) was “inactive”.
Turning to `CCCCCOC(C)=O`, the Potency entry was “inactive”.
Next, `CCCCCCCCCCCCOCCO`: “inactive”; `C=CCNC(N)=S`: “inactive”; `O=[N+]([O-])c1ccc(/C=C/c2ccc([N+](=O)[O-])cc2S(=O)(=O)O)c(S(=O)(=O)O)c1`: “inactive”.
Next, `OCC(CO)(CBr)CBr`: “inactive”; `c1c[nH]cn1`: “inactive”; `CCCCCCCCCCCCCCO`: “inactive”.
The value for `C=C(C)C(=O)Nc1ccc(Cl)c(Cl)c1` was “inactive”.
Regarding `Cc1ccc(S(N)(=O)=O)cc1`, the Potency entry was “inactive”.
Next, `ON=C1CCCCC1`: “inactive”.
The value for `c1ccc2c(c1)ccc1ccccc12` was “inactive”; that for `Oc1cccc2ccccc12` was “inactive”; that for `CCCCCCCCC/C=C/CC1CC(=O)OC1=O` (stereo not given) was “inactive”.
Take `CCCCCC(N)=O`: the Potency result was “inactive”.
With `FC(F)(F)c1ccc(Cl)c(Cl)c1`, the Potency entry was “inactive”.
As for `CCCC(C)=O`, the Potency result was “inactive”.
Next, `C[Si](O[Si](C)(C)C)O[Si](C)(C)C`: “inactive”; `C#CCN(C)Cc1ccccc1`: “inactive”.
The value for `OCc1cccnc1` was “inactive”; that for `CCOC(=O)NNc1nncc2ccccc12` was “inactive”.
Next, `Cc1ccc2oc(=O)ccc2c1`: “inactive”; `Cc1cc(C)c(C)cc1C`: “inactive”; `Cc1cccnc1`: “inactive”.
Take `CCCCCCCCCC`: the Potency result was “inactive”.
For `c1ccc(OCCOc2ccccc2)cc1`, the Potency entry is “inactive”.
For the molecule `COc1ccc(Cl)cc1C(=O)NCCc1ccc(S(=O)(=O)NC(=O)NC2CCCCC2)cc1`, the Potency entry was “inactive”.
Next, `Cc1occc(=O)c1O`: “inactive”.
The value for `CC(C)c1ccc(S(=O)(=O)O)cc1` was “inactive”.
As to `CCCCCC1=CCCC1=O`, the Potency result is “inactive”.
With `O=C(O)[C@H](O)[C@@H](O)[C@H](O)[C@H](O)CO`, the Potency entry is “inactive”.
For the molecule `CC1CCC(C(C)C)C(O)C1` (stereo not given), the Potency entry was “inactive”.
Next, `CCCCOC(=O)COc1ccc(Cl)cc1Cl`: “inactive”.

Source of the values: PubChem BioAssay (Tox21).
